From PubChem BioAssay (NCI)
The panel holds about 83,000 compounds, 20% with a hit somewhere; the sample as a whole holds those more often.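 Results are percent growth after 48 hours of single-concentration exposure. 100 means growth as in untreated cells, lower positive values show inhibition; negative values down to -100 show cell death.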 Values without a mark were called inactive. The source made the active and inactive calls. The calls were made as follows: active = growth percent below 10; inactive = the rest.

Experiments:
Test in all cases: NCI-60 one-dose screen, 48 h (100 = growth as untreated, 0 = no growth, -100 = all killed)
Conditions in all cases: 10 µM
HT29 colon = system: HT29 colon
SNB-75 CNS = system: SNB-75 CNS
SNB-19 CNS = system: SNB-19 CNS
U251 CNS = system: U251 CNS
PC-3 prostate = system: PC-3 prostate
SK-MEL-5 melanoma = system: SK-MEL-5 melanoma
UACC-62 melanoma = system: UACC-62 melanoma
LOX IMVI melanoma = system: LOX IMVI melanoma
SK-MEL-28 melanoma = system: SK-MEL-28 melanoma
SK-MEL-2 melanoma = system: SK-MEL-2 melanoma

| SMILES | growth (HT29 colon) | growth (SNB-75 CNS) | growth (SNB-19 CNS) | growth (U251 CNS) | growth (PC-3 prostate) | growth (SK-MEL-5 melanoma) | growth (UACC-62 melanoma) | growth (LOX IMVI melanoma) | growth (SK-MEL-28 melanoma) | growth (SK-MEL-2 melanoma) |
| --- | --- | --- | --- | --- | --- | --- | --- | --- | --- | --- |
| COc1ccc2nc3ccccc3c(NCCNCC(C)O)c2c1 (stereo not given) | 1.38% (active) | 28.1% | 0.0735% (active) | 1.29% (active) | 4.7% (active) | 10.3% | -59.9% (active) | -47.1% (active) | 8.18% (active) | -21.8% (active) |
| COc1cc(-c2cc(C(=O)N3CCN(C(=O)c4ccccc4NCc4cccs4)CC3)nc3cc(-c4ccccc4)nn23)cc(OC)c1OC | 28% | 71% | 85.1% | 72.1% | 34% | 37.9% | 60% | 70% | 81.5% | 68.4% |
| NC1(C(=O)O)CSSC1 | 90.7% | 40.8% | 36.4% | 15.1% | 79.1% | 69.9% | 97.4% | 32.2% | 34.8% | 111% |
| Cc1cc(=O)[nH]c(N/N=C/c2ccccc2O)n1 | 46.1% | 89% | 76.9% | 45.9% | 67.4% | 90.8% | 92.3% | 59.5% | 86.3% | 73.9% |
| COc1ccc(Cl)cc1C(=O)Nc1nc2ccc(Cl)cc2s1 | 109% | 74.3% | 103% | 87.3% | 84.4% | 92.8% | 91.5% | 81.2% | 105% | 104% |
| COc1ccc(Cl)cc1-n1nnc(-c2nc3ccccc3[nH]2)c1N | 47.2% | 32.5% | 77% | 53.2% | 89.2% | 95.9% | 104% | 77.4% | 100% | 93.2% |
| COc1ccc(Nc2ccnc(NCCNc3ccnc4cc(Cl)ccc34)n2)cc1 | 9.08% (active) | 78.9% | 67.4% | 59.1% | 30.1% | -50.8% (active) | 74.9% | 8.82% (active) | -29% (active) | 71.8% |
| N#CSCC1CC(O)(c2ccccc2)CC(c2ccc(Cl)cc2)O1 (stereo not given) | 3.59% (active) | 49.2% | 81.5% | 55.2% | 29.4% | 68.3% | 56.5% | 13.1% | 72.1% | 40.5% |
| O=c1[nH]c(-c2ccc(Cl)cc2)nc2sc3c(c12)CCCC3 | 106% | 57.9% | 76.6% | 54.3% | 93.2% | 75.9% | 55.8% | 48.9% | 107% | 102% |
| CCCCCCc1cc(N=Nc2ccc(S(=O)(=O)Nc3cc(C)nc(C)n3)cc2)c(O)cc1O | 95.6% | 91.8% | 103% | 100% | 96.2% | 98.9% | 105% | 96.2% | 115% | 90.5% |
| CCCCN(CCCC)CCCCCCCCC(O)c1cc2ccccc2c2ccccc12 (stereo not given) | 32.9% | 61.8% | 67.9% | 49.3% | 45.2% | 70% | 61.8% | 49.2% | 79.6% | 84.7% |
| Cc1cc(Nc2ccc(Cl)cc2)nc(NCCCNc2ccnc3cc(Cl)ccc23)n1 | -91.4% (active) | -94.9% (active) | -14.3% (active) | -91.3% (active) | -19.4% (active) | -99.8% (active) | -80.2% (active) | -83.8% (active) | -99.8% (active) | -93.4% (active) |
| Cc1cc2ccccc2nc1-c1ccccc1F | 119% | 112% | 110% | 91.1% | 94.3% | 102% | 105% | 97.8% | 116% | 111% |
| CSC1=NCCCC1 | 120% | 99.9% | 110% | 103% | 100% | 106% | 113% | 98.4% | 109% | 105% |
| Cc1ccc(N=Nc2c(N)nc(N)[nH]c2=O)cc1C | 93% | 104% | 110% | 103% | 95.7% | 101% | 109% | 96% | 115% | 100% |
| COc1cc(-c2cc(/C=C/C(=O)c3ccc4c(c3)OCO4)[nH]n2)cc(OC)c1OC | 43% | 69.7% | 66.5% | 43% | 59% | 95.9% | 78.9% | 42.8% | 94.3% | 100% |
| CSc1nc(=O)n(Cc2ccc(Cl)cc2)c(=O)[nH]1 | 109% | 74.6% | 108% | 94.6% | 101% | 110% | 112% | 96.8% | 107% | 116% |
| O=C1C(c2ccccc2)C2C=CC(C2)N1O (stereo not given) | 97.9% | 107% | 106% | 109% | 98.2% | 106% | 101% | 99.6% | 118% | 103% |
| COc1cc(-c2cc(C(=O)N3CCN(C(=O)c4ccccc4NCc4ccco4)CC3)nc3cc(-c4ccccc4)nn23)cc(OC)c1OC | 1.33% (active) | 8.05% (active) | 45.4% | 24.7% | 15.8% | 3.81% (active) | 39.7% | 30% | 59.3% | 10.5% |
| C=C1c2c(C)nn(-c3ccc(OC)cc3)c2N(C)C23C[C@@H]1C1(C)c4c(C)nn(-c5ccc(OC)cc5)c4N(C)C(C)(C[C@H]12)C3 (stereo not given in full) | 19.4% | 59.6% | 46.8% | 32.1% | -4.74% (active) | 16.1% | 26.9% | 18.4% | 56.8% | 37.2% |
